# In PubChem BioAssay AID492998 (Southern Research Specialized Biocontainment Screening …, 2010):
# Out of some 2,300 compounds screened, about 550 (24%) were called active. Only a sample is shown. Results with a measured potency or affinity are listed apart. A number with no mark means an inactive call. The rule behind the calls is not given here.
# Assay: Vero E6 cell cytotoxicity, dose response, cytotoxicity control for non-replicating M. tuberculosis project, secondary assay (AID 492998);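 note: 100% = vehicle-treated cells and 0% = background wells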
# Conditions: series mostly up to 20 µM; viability: at the top concentration
row,SMILES,viability [%]
1,CCOC(=O)c1cc([N+](=O)[O-])c([N+](=O)[O-])cc1NC(C)=O,88
2,COc1cc2c(cc1OC)CN(C(=O)c1ccc([N+](=O)[O-])o1)CC2,72
3,O=C(c1ccc([N+](=O)[O-])o1)N1CCN(c2nc3ccc(F)cc3s2)CC1,99.2
4,CC1(CCc2ccc3c(c2)OCO3)NC(=O)c2ccccc2N1 (centres undefined),99.9
5,COc1ccccc1-c1cc(SC)c(C#N)c(=O)o1,84.8
6,COc1ccccc1-c1nnc(-c2ccc(C)cc2)o1,92.6
7,CCc1ccc(NC(=O)CCc2ccc(C)o2)cc1,101
8,O=S(=O)(NCc1cccnc1)c1ccc(Cl)c(Cl)c1Cl,92.2
9,CC1CCCN(CCCOc2ccc([N+](=O)[O-])cc2)C1 (centres undefined),104
10,Cc1ccccc1OCCNc1cc(N2CC(C)NC(C)C2)ccc1[N+](=O)[O-] (centres undefined),83.2
11,S=c1[nH]c2ccccc2o1,97.2
12,CCOc1ccc(OC(=O)c2ccc3c(=O)n4c(nc3c2)CCC4)cc1,100
13,O=Cc1c(NCc2ccco2)nc2ccccn2c1=O,97.9
14,CC(C)Oc1ccc(CNC(=O)Oc2ccccc2)cc1,90.1
15,CCCOc1ccc(N2CC(C(=O)Nc3ccccc3F)CC2=O)cc1 (centres undefined),101
16,CCOC(=O)Cn1c2ccc(F)cc2c2nc(C)sc21,108
17,Cc1cccc(NC(=O)c2cc3ccccc3o2)c1,96.6

row,SMILES,viability [%]
1,CC(C)(C)NC(=O)C(=O)NNC(=O)c1ccc(C(C)(C)C)cc1,83.8
2,CCOC(=O)c1nc2sc3c(c2c(=O)[nH]1)CCC(C)C3 (centres undefined),100
3,COc1ccc(OCC(=O)Nc2ccc(N3CCN(C(=O)c4ccco4)CC3)cc2)cc1,112
4,O=C(CCN1C(=O)S/C(=C\c2ccc(F)cc2)C1=O)Nc1ccc(C(=O)O)c(O)c1,91.7
5,CC(=O)c1cccc(NC(=O)C2COc3ccccc3O2)c1 (centres undefined),101
6,Cc1ccc(CNCc2cc(Cl)ccc2O)cc1,90
7,O=C(CCCOc1ccccc1)OCn1nnc2ccccc2c1=O,101
8,O=C(NCc1ccccc1)c1cc2ccccc2oc1=O,104
9,CCC/C(=N\NC(=O)c1ccco1)c1ccc(Cl)s1,82.4
10,C/C(=C\C(=O)c1ccc(Br)cc1)NNC(=O)c1ccccc1,77.2
11,O=C(Nc1nccs1)c1ccc(Br)cc1,96.5
12,COc1cc(C=O)ccc1OCCCCOc1ccccc1[N+](=O)[O-],98.1
13,CCOC(=O)c1cc(-c2c(Cl)cccc2Cl)no1,109
14,O=C(O)CCCCCN1C(=O)CSC1=S,94.7
15,O=C(O)c1ccc(CN2C(=O)CSC2=S)cc1,92.6
16,c1ccc(Cn2c(SCCN3CCOCC3)nnc2-c2cccnc2)cc1,92.9
17,COc1ccc(CN=C2NN=C(c3ccc(Cl)cc3)CS2)cc1,86.2
